Source: PubChem
CYP2C19 activ: human CYP2C19 activators, primary screen, biochemical, luminescence; Cytochrome P450 2C19 (Homo sapiens), P33261; recombinant CYP2C19, luciferin-H EGE luminescence; active compounds read high; 0 = fully inhibited enzyme, 1 = untreated enzyme; activation factor at 5 µM; 96,000 tested, under 10 active;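 active = activation factor of at least 2 at 5 µM in the primary screen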;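 also: 0 = wells with 2.5 mM tranylcypromine and 1 = vehicle-only wells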
Target sequence (P33261 whole entry, looked up): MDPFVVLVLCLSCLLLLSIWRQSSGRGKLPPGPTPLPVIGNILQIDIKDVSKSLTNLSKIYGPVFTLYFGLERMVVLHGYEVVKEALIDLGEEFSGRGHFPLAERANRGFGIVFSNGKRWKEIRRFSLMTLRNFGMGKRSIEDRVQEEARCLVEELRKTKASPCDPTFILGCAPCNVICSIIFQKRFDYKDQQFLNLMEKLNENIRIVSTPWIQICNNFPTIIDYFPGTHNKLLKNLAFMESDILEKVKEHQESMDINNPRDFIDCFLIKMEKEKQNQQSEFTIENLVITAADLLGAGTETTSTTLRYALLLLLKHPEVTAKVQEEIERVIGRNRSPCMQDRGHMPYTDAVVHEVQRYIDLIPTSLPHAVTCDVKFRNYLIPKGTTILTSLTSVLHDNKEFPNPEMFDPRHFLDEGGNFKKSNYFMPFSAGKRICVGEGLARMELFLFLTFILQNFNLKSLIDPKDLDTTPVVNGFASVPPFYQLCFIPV
PLK1 kinase inh: human PLK1 kinase inhibitors, primary screen, biochemical, TR-FRET | Serine/threonine-protein kinase PLK1 (Homo sapiens), P53350 | recombinant PLK1 kinase, TR-FRET peptide phosphorylation | inhibition, % at 10 µM | 97,000 tested, 0.53% active;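 active = inhibition of 50% or more in the single-concentration screen; inactive = inhibition below 50%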;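 also: 0% = DMSO max control and 100% = H-89 dihydrochloride min control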
CYP2C9 act: human CYP2C9 activators, primary screen, biochemical, luminescence; 96,000 tested, 1.4% active; activation factor at 5 µM; recombinant CYP2C9, luciferin-H conversion; active compounds read high; factor 1 = untreated enzyme, 0 = blocked; AID 1024, 2008;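 active = activation factor of 2 or more for CYP2C9 at a 5 µM dose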;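 also: 0 = sulfaphenazole-blocked wells and 1 = vehicle-only wells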
PLK1 PBD inh: Plk1 polo box domain binding inhibitors, primary screen, biochemical, fluorescence polarization | Serine/threonine-protein kinase PLK1 (Homo sapiens), P53350 | Plk1 PBD phosphopeptide binding | inhibition, %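 (tested at about 20 µM)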 | 97,000 tested, 0.13% active | AID 693, 2007; in the data active = inhibition above about 34%, passing the limit was not always enough
CYP2C19 inh: blockers of cytochrome P450 2C19 activity – biochemical, luminescence, ADME assay, primary screen; CYP2C19 Supersomes, luciferin-H EGE luminescence, 30 min; inhibition, % at 5 µM; 96,000 tested, 21% active; AID 778, 2007;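 active = CYP2C19 inhibition above a set limit at 5 µM in the primary screen, cut at about 50% in these data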;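 also: plate controls were negative control wells for no effect and 2.5 mM tranylcypromine positive control for full effect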
CYP2C9 inhib: blockers of cytochrome P450 2C9 activity – biochemical, luminescence, ADME assay, primary screen; CYP2C9 Supersomes, luciferin-H conversion; inhibition, % at 5 µM; 96,000 tested, 20% active;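 active = blocking of liver enzyme CYP2C9 beyond about 50% at 5 µM, limit read from the data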
Active calls of the source: *; · = no result given. This is a sample that favours compounds with a hit; in the whole collection about 28% have one here.

SMILES | CYP2C19 activ | PLK1 kinase inh | CYP2C9 act | PLK1 PBD inh | CYP2C19 inh | CYP2C9 inhib
CCOC(=O)N1CCC(N2CCN(S(=O)(=O)c3ccc4ccccc4c3)CC2)CC1 | 0.9 | -13 | 2.2* | -5 | 13 | -118
Cc1ccc(S(=O)(=O)N2CCN(C(=O)CCC(=O)N3CCc4ccccc43)CC2)cc1 | 0.6 | · | 1 | · | 39 | 5
Cc1ccc(S(=O)(=O)NC2=NCN(CCN3CCOCC3)CN2)cc1 | 1 | -15 | 1 | -16 | 3 | -4
COC(=O)c1cc(NC(=O)CC2SC(=Nc3ccccc3)N(CCc3c[nH]c4ccccc34)C2=O)cc(C(=O)OC)c1 (centres undefined) | 1 | -6 | 0.2 | -6 | 5 | 81*
COc1cc2c(cc1NC(=O)CSc1ccccn1)oc1ccccc12 | 0.9 | -10 | 1 | 16 | 12 | 4
COc1cccc(C2C=C(c3ccc(OC)cc3OC)Nc3nnnn32)c1 (centres undefined) | 0.4 | -8 | 0.2 | 23 | 58* | 77*
CCCOc1cccc(OCCSc2nc(C)cc(=O)[nH]2)c1 | 0.5 | -9 | 0.5 | 17 | 46 | 51*
O=C(NCCn1ccc2ccccc21)c1ccc2c(c1)OCO2 | 0.3 | · | 0.9 | · | 65* | 13
O=C(Nc1ccc(F)cc1)C1CCC(N2C(=O)c3ccccc3C2=O)CC1 (centres undefined) | 0.2 | -4 | 0.5 | -2 | 78* | 51*
CCOc1ccc(N(Cc2cc3ccc(C)cc3[nH]c2=O)C(=O)COC)cc1 | 0.7 | -10 | 0.5 | -21 | 27 | 45
COC(=O)c1ccc(NC(=O)CSCc2ccccc2)cc1 | 0.7 | 1 | 0.6 | 0 | 26 | 38
O=C1c2oc3ccccc3c(=O)c2C(c2cccs2)N1CCCN1CCOCC1 (centres undefined) | 1 | -20 | 0.8 | -8 | 2 | 23
O=C(Nc1ccccc1O)c1ccc(Cl)cc1 | 1 | -9 | 1.1 | -2 | 1 | -8
COc1ccccc1S(=O)(=O)Cc1ccc(C(=O)NCc2cccs2)o1 | 0.9 | -17 | 0.9 | 20 | 7 | 6
COc1ccc(S(=O)(=O)Nc2nnc(C)s2)cc1 | 0.9 | -11 | 0.5 | 11 | 12 | 48
CCOC(=O)C1CCN(Cc2nc(-c3ccc(OC)c(OC)c3)no2)CC1 | 1.2 | 6 | 1.1 | 11 | -16 | -10
Cc1ccc(-c2nc(-c3ccccc3)no2)cc1 | 0.3 | -3 | 0.6 | -14 | 66* | 44
COc1ccc(Br)cc1C1CC(=O)N2CN(C)CSC2=C1C#N (centres undefined) | 0.4 | -8 | 0.1 | 23 | 60* | 88*
O=C(Cn1nnc(-c2ccccc2Cl)n1)NCc1ccc2c(c1)OCO2 | 0.9 | 1 | 0.1 | 19 | 6 | 94*
Cc1ccc(Sc2c(C)nn(C(=O)c3cccc(S(=O)(=O)N4CCOCC4)c3)c2C)cc1 | 0.5 | -1 | 0.2 | -23 | 53* | 78*
CCC(=O)Nc1nnc(C(C)(C)C)s1 | 1 | 3 | 1 | 18 | -1 | -4
CCOC(=O)c1oc2ccc(S(=O)(=O)n3nc(-c4ccc(OC)cc4)cc3N)cc2c1C | 1 | · | 0 | · | 2 | 100*
O=C(CSc1oc(-c2ccco2)nc1S(=O)(=O)c1ccccc1)NCC1CCCO1 (centres undefined) | · | -7 | · | -12 | · | ·
CCN1CCN(C(c2cccs2)C(C)NS(=O)(=O)c2ccc(Br)cc2)CC1 (centres undefined) | 0 | 1 | 0.9 | 5 | 95* | 9
O=C1CC(N2CCC(c3nc4ccccc4o3)CC2)C(=O)N1c1cc(Cl)cc(Cl)c1 (centres undefined) | 0.7 | -12 | 0.2 | -2 | 33 | 78*
SMILES | CYP2C19 activ | PLK1 kinase inh | CYP2C9 act | PLK1 PBD inh | CYP2C19 inh | CYP2C9 inhib
CCCCNC(=S)NC(=O)c1ccc(Cl)cc1Cl | 0.6 | -11 | 0.9 | 21 | 36 | 15
Cc1cc(C)n(-c2nnc(C)n2/N=C/c2ccccc2O)n1 | 0.8 | -2 | 0.9 | -20 | 16 | 9
CC(C)[C@H](NC(=O)[C@@H]1CSCN1C(=O)OC(C)(C)C)C(=O)NCC1CCC(C(=O)O)CC1 (some centres undefined) | 1.1 | -6 | 1.2 | -4 | -6 | -18
CCCN(CCC)S(=O)(=O)c1ccc(NC(=O)c2cc(C(=O)OC)cc([N+](=O)[O-])c2)cc1 | 0.8 | -5 | 1 | 26 | 18 | -2
CCC1(C)Cc2ccccc2-c2nc(NCCO)n(-c3ccc(C)cc3)c(=O)c21 (centres undefined) | 0.3 | -4 | 0.6 | -6 | 67* | 44
COc1cccc(-c2n[nH]c(=S)n2Cc2ccco2)c1OC | 0.7 | -10 | 0.6 | 9 | 33 | 36
CCC(c1nnnn1C(C)(C)CC)N(CCCO)Cc1cc2cc(C)cc(C)c2[nH]c1=O (centres undefined) | 0.4 | · | 0.2 | · | 63* | 76*
Cc1c(NS(=O)(=O)c2ccc3c(c2)c(=O)n(C)c(=O)n3C)c(=O)n(-c2ccccc2)n1C | 1 | -9 | 0.9 | -7 | 1 | 6
COc1cccc(NC(=O)CN2CCC(C)CC2)c1 | 0.1 | -3 | 0.5 | 23 | 90* | 54*
Cc1cccc(NC(=O)c2cc(NC(=O)c3ccco3)ccc2Cl)n1 | 0.9 | -2 | 0.7 | -7 | 14 | 34
CCCCNC(=O)c1cnc2n(c1=O)CCS2 | · | 0 | · | -14 | · | ·
CCCN(CCC)C(=O)CSc1nc2ccccc2c(=O)n1C1CCCC1 | 0.7 | -4 | 0.4 | -31 | 31 | 65*
S=C(Nc1ccccc1Cl)Nc1ccc(Cl)cc1Cl | 0.4 | -1 | 0.5 | -9 | 58* | 45
CCOc1cc(C(=O)N(C)c2ccccc2)cc(OCC)c1OCC | 0.4 | -13 | 0.8 | -4 | 57* | 22
COc1ccc(-n2cnc3cc(NC(=O)c4ccco4)ccc32)cc1 | 0.8 | -13 | 1 | 0 | 20 | -3
O=C(CSc1nnnn1-c1ccc(O)cc1)Nc1ccc(N2CCOCC2)c(Cl)c1 | 1.1 | 2 | 1.7 | 12 | -11 | -74
CC(C)n1c(SCC(=O)Nc2ccccc2N2CCOCC2)nc2c1c(=O)n(C)c(=O)n2C | · | -8 | · | -8 | · | ·
COC(=O)CSc1nc(SCc2ccc(C)cc2)nc2c1CCCC2 | 0 | -6 | 0 | -4 | 95* | 97*
O=C(CSc1nc(Cc2ccccc2)nc2ccccc12)Nc1ccc2c(c1)OCCO2 | 1 | -9 | 0.8 | 20 | 5 | 24
O=C(c1ccccc1)c1nnc(-c2ccncc2)o1 | 0.3 | -8 | 0.8 | 6 | 71* | 19
Nc1nc2n(n1)C(c1cccc(Br)c1)CC(c1ccccc1)N2 (centres undefined) | 0.8 | -8 | 0.9 | 26 | 24 | 11
O=S(=O)(NCc1ccco1)N1CCCCCC1 | 0.4 | -12 | 0.8 | 2 | 63* | 16
Nc1cc(C(=O)O)ccc1Nc1ccc(F)c(F)c1 | 1 | -9 | 1.1 | 16 | 2 | -10
CCc1nc2ccccc2c(C(=O)O)c1C | 0.5 | -9 | 0.6 | 0 | 48 | 39
CC1(c2ccc3c(c2)OCO3)NC(=O)N(CC(=O)Nc2ccc(N3CCOCC3)cc2)C1=O (centres undefined) | 0.8 | -12 | 0.4 | 1 | 20 | 59*
CCCCN(C)C(=O)c1cn(C)c2ccc(S(=O)(=O)N(C)C)cc2c1=O | · | -12 | · | -2 | · | ·
